In PubChem BioAssay (NCATS):
Several values for one entry are separate records, joined by “and”; a condition that tells them apart may be missing. Equal values may be shown once. Inconclusive results are not listed. Activity calls are given as the source filed them. The call rests on the fitted dose curve; in most records, active means well fitted curve in the direction sought with a large enough effect; inconclusive means small, poorly fitted or top-dose-only effect, or another doubt; inactive means no such curve, though single readings can be large; an effect the other way counts as inactive or inconclusive.

Legend:
[1] = molecular target: Glutathione peroxidase 1 (Homo sapiens) (UniProt P07203); test: Primary qHTS Assay for Inhibitors of Recombinant Selenoprotein Glutathione Peroxidase 1 (GPX1) (AID 1845191); further: nearly all actives have a fitted effect of over 65% in size; further: potency means the concentration at half of the fitted maximal effect; on activity, negative = inhibition: on the % scale 0 is the no-effect control and ±100 the full control effect
Glutathione peroxidase 1 (Homo sapiens), sequence (P07203 whole entry, looked up): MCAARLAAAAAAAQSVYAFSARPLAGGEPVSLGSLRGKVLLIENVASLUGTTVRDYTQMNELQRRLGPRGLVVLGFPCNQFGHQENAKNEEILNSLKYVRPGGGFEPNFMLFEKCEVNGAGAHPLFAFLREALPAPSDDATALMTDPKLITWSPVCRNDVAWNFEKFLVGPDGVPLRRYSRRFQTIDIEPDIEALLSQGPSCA
Method in brief: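 Recombinant GPX1 (10 nM final) was preincubated with compound for 30 min at room temperature, then reacted with 1 mM GSH, 0.5 mM CHP, 0.5 mM NADPH and 100 nM glutathione reductase; NADPH fluorescence (340/450 nm) was read at 0 and 15 min.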

[2] = molecular target: Phospholipid hydroperoxide glutathione peroxidase GPX4 (Homo sapiens) (UniProt P36969); test: Primary qHTS Assay for Inhibitors of Recombinant Selenoprotein Glutathione Peroxidase 4 (GPX4) (AID 1845192); further: nearly all actives have a fitted effect of over 65% in size; further: potency means the concentration at half of the fitted maximal effect; on activity change, negative = inhibition: series mostly up to about 50 µM; on the % scale 0 is the no-effect control and ±100 the full control effect
Phospholipid hydroperoxide glutathione peroxidase GPX4 (Homo sapiens), sequence (P36969 whole entry, looked up): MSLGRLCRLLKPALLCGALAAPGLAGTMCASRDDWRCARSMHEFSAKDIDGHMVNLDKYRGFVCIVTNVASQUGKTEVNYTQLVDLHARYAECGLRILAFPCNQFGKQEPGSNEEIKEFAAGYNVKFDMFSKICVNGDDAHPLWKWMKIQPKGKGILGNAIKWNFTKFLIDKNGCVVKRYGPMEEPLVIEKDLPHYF
Method in brief: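 GR-coupled readout: 100 nM GR, 1 mM GSH, 0.5 mM NADPH; NADPH fluorescence (ex 340/em 450 nm) read at t=0 and after 15 min RT. GPX4 200 nM, preincubated 30 min with compound; substrate 0.5 mM CHP.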

[3] = molecular target: Luciferin 4-monooxygenase (Photinus pyralis) (UniProt P08659); test: Primary firefly luciferase (FLuc) qHTS assay for identification of artifact compounds. (AID 1845220); further: nearly all actives have a fitted effect of over 60% in size;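 on activity change, negative = inhibition: series mostly up to about 54 µM; plate controls were DMSO vehicle for no effect and no enzyme for full effect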
Method in brief: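 In this counter-screen for luciferase artifacts, test compounds met substrate (10 uM each luciferin and ATP) before 10 nM enzyme started the reaction. Light output was measured 5 min later.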

[4] = Primary fluorescence-based thiol-reactive (MSTI) qHTS assay for identification of artifact compounds. (AID 1845221); further: nearly all actives have a fitted effect of over 65% in size; further: potency means the concentration at half of the fitted maximal effect;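 on activity change, negative = thiol reactive: series mostly up to about 54 µM; thiol-reactive compounds lower the probe fluorescence signal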
Method in brief: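 Thiol-reactive compounds detected by quenching of 4 uM MSTI fluorescence (525/598 nm) after 1 h room-temperature dark incubation in PBS pH 7.4, 2% DMSO. qHTS titration; percent inhibition Hill-fitted against Acetyl-MSTI/MSTI controls.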

[5] = system: Nanoluciferase (engineered Oplophorus gracilirostris luciferase); test: Primary Nanoluciferase (NLuc) qHTS assay for identification of artifact compounds. (AID 1845222); further: potency means the concentration at half of the fitted maximal effect;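 on activity, negative = inhibition: NLuc secreted into diluted conditioned medium of S16 cells; series mostly up to about 54 µM; 0% = DMSO and -100% = no enzyme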
Method in brief: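 Using secreted nanoluciferase in S16 culture medium (0.22 um filtered, 1:55 dilution), compounds were preincubated 15 min at RT. Signal was generated with Nano-Glo reagent (1:100) over 5 min.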

[6] = Primary redox qHTS assay for identification of artifact compounds. (AID 1845223);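 further: 0% = DMSO and 100% = reference compound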
Method in brief: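 Amplex Red (25 uM) and HRP (250 mU/mL) in HBSS, with compounds for 15 min, then 250 uM DTT for 30 min, room temperature, dark. Fluorescence 525/598 nm read; normalized to DMSO and 10 uM DA3003; Hill fit.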

COC(=O)[C@@]1(O)C=CC[C@@H]2[C@@]3(C)C[C@@H](c4ccoc4)OC(=O)[C@H]3CC[C@]21C
inactive: Potency [1] | Potency [2] | Potency [3] | Potency [4] | Potency [5] | Potency [6]

O=C(CCCCc1ccc2ccccc2c1)C(F)(F)F
inactive: Potency [1] | Potency [2] | Potency [3] | Potency [4] | Potency [5] | Potency [6]

Cn1ccnc1CCOC(c1cc2nccc(C(=O)O)c2[nH]1)c1ccccc1Cl (stereo not given)
inactive: Potency [1] | Potency [2] | Potency [3] | Potency [4] | Potency [5] | Potency [6]

C=CC1C(O[C@@H]2O[C@H](CO)[C@@H](O)[C@H](O)[C@H]2O)OC=C(C(=O)OC)C1CC(=O)O (stereo not given in full)
inactive: Potency [1] | Potency [2] | Potency [3] | Potency [4] | Potency [5] | Potency [6]

CCOc1nc2cccc(C(=O)O)c2n1Cc1ccc(-c2ccccc2-c2noc(=O)[nH]2)cc1
active: Potency [5] 21.3 µM
inactive: Potency [1] | Potency [2] | Potency [3] | Potency [4] | Potency [6]

COc1ccc(C(O[C@@H]2O[C@H](CO)[C@@H](O)[C@H](O)[C@H]2O)C(CO)Oc2ccc(/C=C/CO)cc2OC)cc1O (stereo not given in full)
inactive: Potency [1] | Potency [2] | Potency [3] | Potency [5] | Potency [6]
active: Potency [4] 5.19 µM

C=C1CC[C@@H]2[C@](C)(CO[C@@H]3O[C@H](CO)[C@@H](O)[C@H](O)[C@H]3O)CCC[C@@]2(C)[C@@H]1CCC1=CCOC1=O
inactive: Potency [1] | Potency [2] | Potency [3] | Potency [4] | Potency [5] | Potency [6]

CCOC(=O)[C@H](CCc1ccccc1)CC1(C(=O)N[C@H]2CCc3ccccc3N(CC(=O)O)C2=O)CCCC1
inactive: Potency [1] | Potency [2] | Potency [3] | Potency [4] | Potency [5] | Potency [6]

CC(=O)OCC(=O)O[C@@H]1[C@H]2[C@@H](OC(=O)c3ccccc3)[C@@H](C)C[C@]2(O)[C@H](OC(C)=O)C2(C)[C@H]3CC(C)(C)C(=O)[C@@H]3CC1(OC(C)=O)[C@@H]2OC(C)=O (stereo not given in full)
inactive: Potency [1] | Potency [2] | Potency [3] | Potency [4] | Potency [5] | Potency [6]

COc1ccc(C(OC2OC(CO)C(O)C(O)C2O)C(C)O)cc1 (stereo not given)
active: Potency [4] 14.7 µM
inactive: Potency [1] | Potency [2] | Potency [3] | Potency [5] | Potency [6]

CC1(C)CCCC2(C)C1C(O)C=C(CO)C2(O)C(=O)O (stereo not given)
inactive: Potency [1] | Potency [2] | Potency [3] | Potency [4] | Potency [5] | Potency [6]

CO/N=C(/C(=O)N[C@@H]1C(=O)N2C(C(=O)O)=C(CSC(=O)c3ccco3)CS[C@H]12)c1csc(N)n1
active: Potency [1] 8.06 µM and 7.18 µM | Potency [2] 7.08 µM
inactive: Potency [3] | Potency [4] | Potency [5] | Potency [6]

O=C(O)CCc1cccc(O[C@@H]2O[C@H](CO)[C@@H](O)[C@H](O)[C@H]2O)c1O
inactive: Potency [1] | Potency [2] | Potency [3] | Potency [5] | Potency [6]
active: Potency [4] 8.26 µM

CC1(C)CC(=O)N(CCCCN2CCN(c3ncccn3)CC2)C(=O)C1
inactive: Potency [1] | Potency [2] | Potency [3] | Potency [4] | Potency [5] | Potency [6]

CCCC(N[C@@H](C)C(=O)N1[C@H](C(=O)O)C[C@@H]2CCCC[C@@H]21)C(=O)OCC (stereo not given in full)
inactive: Potency [1] | Potency [2] | Potency [3] | Potency [4] | Potency [5] | Potency [6]

C=C(C)C(C)C1OC23CC4(CO2)C(CCC2C5(C)CCC(OC6OCC(O)C(OC7OC(CO)C(O)C(OC8OCC(O)C(O)C8O)C7O)C6OC6OC(CO)C(O)C6O)C(C)(C)C5CCC24C)C3C(C)(O)C1OC(C)=O (stereo not given)
inactive: Potency [1] | Potency [2] | outcome [3] inactive [at 11.6 µM] | activity change, negative = thiol reactive [4] 644% [at 11.5 µM] | activity, negative = inhibition [5] 3.65% [at 11.6 µM] | redox activity (% of DA3003) [6] 8.02% [at 11.5 µM]

CC(=O)C1CCC2(C)C3=C(CCC12C)C1(C)CCC(=O)C(C)(C)C1CC3 (stereo not given)
inactive: Potency [1] | Potency [2] | Potency [3] | Potency [4] | Potency [5] | Potency [6]

CC1OC(OC2C(C)OC(OC3C(OC(=O)/C=C/c4ccc(O)cc4)C(CO)OC(OC4(COC(=O)/C=C/c5ccc(O)cc5)OC(CO)C(O)C4O)C3OC3OCC(O)(CO)C3O)C(O)C2O)C(O)C(O)C1O (stereo not given)
inactive: Potency [1] | Potency [2] | activity change, negative = inhibition [3] -0.562% [at 11.6 µM] | activity change, negative = thiol reactive [4] 1.76% [at 11.5 µM] | activity, negative = inhibition [5] 0.249% [at 11.6 µM] | redox activity (% of DA3003) [6] -13.7% [at 11.5 µM]

CC(=O)NCCCCn1c2c(c3ccccc31)C(=O)NCC2
inactive: Potency [1] | Potency [2] | Potency [3] | Potency [4] | Potency [5] | Potency [6]

CC(C)C(C#N)O[C@@H]1O[C@H](CO[C@@H]2OC[C@](O)(CO)[C@H]2O)[C@@H](O)[C@H](O)[C@H]1O (stereo not given in full)
inactive: Potency [1] | Potency [2] | Potency [3] | Potency [4] | Potency [5] | Potency [6]
